# Reference: PubChem BioAssay AID1159580 (chemical genetic matrix, 2015)
# Values joined by “and” are separate entries in the source; they are usually repeats but may differ in a detail not shown here. Equal entries are not always repeated. Among all 5,500 compounds or so, about 2,000 (36%) were called active. Roughly 18% stayed inconclusive and do not appear here. Some of the results follow. Unmarked numbers belong to inactive results. Rule as the data show it: active = normalized growth mostly below about 0.91 (no sharp cut-off); inconclusive = no clear call, values can overlap the other calls; inactive = mostly above about 0.92.
# Assay: chemical genetic growth profiling, strain panel (AID 1159580);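 also: tested at 20 µM; growth read once vehicle control cultures reached saturation at 30 °C; 1 = growth at the plate median or of vehicle wells; lower values mean less growth of the strain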
# Settings: growth OD
# [1] = S. cerevisiae deletion strains, locus YAL013W, strain DEP1, active compounds read low
# [2] = S. cerevisiae deletion strains, locus YAL040C, strain CLN3, active compounds read low
# [3] = S. cerevisiae deletion strains, locus YCL061C, strain MRC1 (second series), active compounds read low
# [4] = S. cerevisiae deletion strains, locus YDR150W, strain NUM1, active compounds read low
# [5] = S. cerevisiae deletion strains, locus YDR363W, strain ESC2, active compounds read low
# [6] = S. cerevisiae deletion strains, locus YER002W, strain NOP16, active compounds read low
# [7] = S. cerevisiae deletion strains, locus YJR075W, strain HOC1, active compounds read low
# [8] = S. cerevisiae deletion strains, locus YMR307W, strain GAS1, active compounds read low
# [9] = S. cerevisiae deletion strains, locus YNL153C, strain GIM3, active compounds read low
# [10] = S. cerevisiae deletion strains, locus YNL175C, strain NOP13, active compounds read low
# [11] = S. cerevisiae deletion strains, locus YNL197C, strain WHI3, active compounds read low
# [12] = S. cerevisiae deletion strains, locus YNL224C, strain SQS1, active compounds read low
# [13] = S. cerevisiae deletion strains, locus YOR083W, strain WHI5 (second series), active compounds read low
# [14] = S. cerevisiae deletion strains, locus YGR078C, strain PAC10, active compounds read low
compound,measurement,setting,value
C[C@]12CCC(=O)C=C1CC[C@@H]1[C@@H]2CC[C@@]2(C)[C@H]1CC[C@]2(O)C(=O)CO,normalized growth,[1],1.02
same,normalized growth,[2],1
same,normalized growth,[3],0.994
same,normalized growth,[4],0.994
same,normalized growth,[5],0.948
same,normalized growth,[6],0.98
same,normalized growth,[7],1
same,normalized growth,[8],1.01
same,normalized growth,[9],0.938
same,normalized growth,[10],0.969
same,normalized growth,[11],0.975
same,normalized growth,[12],0.992
same,normalized growth,[13],0.966
same,normalized growth,"S. cerevisiae deletion strains, locus YPL241C, strain CIN2, active compounds read low",1
CC(=O)[C@@]1(O)CC[C@H]2[C@@H]3CCC4=CC(=O)CC[C@]4(C)[C@H]3CC[C@@]21C,normalized growth,[1],0.961
same,normalized growth,[2],0.947
same,normalized growth,[3],0.985
same,normalized growth,[4],1
same,normalized growth,[5],0.996
same,normalized growth,[6],0.967
same,normalized growth,[14],0.975
same,normalized growth,"S. cerevisiae deletion strains, locus YGR229C, strain SMI1, active compounds read low",1.01
same,normalized growth,[7],0.984
same,normalized growth,[8],0.979
same,normalized growth,[10],0.97
same,normalized growth,[11],0.966
same,normalized growth,[12],0.957
same,normalized growth,[13],1.03
O=C(O)c1cc([N+](=O)[O-])ccc1NCCCc1ccccc1,normalized growth,[1],0.994
same,normalized growth,[2],0.958
same,normalized growth,"S. cerevisiae deletion strains, locus YBR021W, strain FUR4, active compounds read low",0.892
same,normalized growth,"S. cerevisiae deletion strains, locus YBR229C, strain ROT2, active compounds read low",0.959
same,normalized growth,"S. cerevisiae deletion strains, locus YCL029C, strain bik1, active compounds read low",0.931
same,normalized growth,[3],1.01
same,normalized growth,"S. cerevisiae deletion strains, locus YDL035C, strain GPR1, active compounds read low",0.953
same,normalized growth,"S. cerevisiae deletion strains, locus YDL074C, strain BRE1, active compounds read low",0.972
same,normalized growth,"S. cerevisiae deletion strains, locus YDL101C, strain DUN1, active compounds read low",0.984
same,normalized growth,"S. cerevisiae deletion strains, locus YDL134C, strain PPH21, active compounds read low",0.966
same,normalized growth,"S. cerevisiae deletion strains, locus YDL185W, strain tfp1, active compounds read low",0.868 (active)
same,normalized growth,"S. cerevisiae deletion strains, locus YDL192W, strain arf1, active compounds read low",0.941
same,normalized growth,"S. cerevisiae deletion strains, locus YDR101C, strain arx1, active compounds read low",0.933
same,normalized growth,[4],1.01
same,normalized growth,"S. cerevisiae deletion strains, locus YDR162C, strain NBP2, active compounds read low",0.953
same,normalized growth,"S. cerevisiae deletion strains, locus YDR318W, strain mcm21, active compounds read low",0.939
same,normalized growth,[5],0.987
same,normalized growth,"S. cerevisiae deletion strains, locus YDR388W, active compounds read low",0.928
same,normalized growth,"S. cerevisiae deletion strains, locus YDR502C, strain sam2, active compounds read low",0.94
same,normalized growth,"S. cerevisiae deletion strains, locus YEL061C, strain CIN8, active compounds read low",0.97
same,normalized growth,[6],0.954
same,normalized growth,"S. cerevisiae deletion strains, locus YER110C, active compounds read low",0.932
same,normalized growth,"S. cerevisiae deletion strains, locus YER155C, strain BEM2, active compounds read low",0.915 (active)
same,normalized growth,"S. cerevisiae deletion strains, locus YER167W, strain BCK2, active compounds read low",0.943
same,normalized growth,"S. cerevisiae deletion strains, locus YGL078C, strain dbp3, active compounds read low",0.895 (active)
same,normalized growth,"S. cerevisiae deletion strains, locus YGL086W, strain mad1, active compounds read low",0.985
same,normalized growth,"S. cerevisiae deletion strains, locus YGL248W, strain PDE1, active compounds read low",0.984
same,normalized growth,[14],0.986
same,normalized growth,"S. cerevisiae deletion strains, locus YGR135W, strain pre9, active compounds read low",0.933
same,normalized growth,"S. cerevisiae deletion strains, locus YGR252W, strain gcn5, active compounds read low",0.893
same,normalized growth,"S. cerevisiae deletion strains, locus YHR030C, strain SLT2, active compounds read low",0.941
same,normalized growth,"S. cerevisiae deletion strains, locus YHR079C, strain IRE1 (second series), active compounds read low",0.934
same,normalized growth,"S. cerevisiae deletion strains, locus YHR094C, strain hxt1, active compounds read low",0.921 (active)
same,normalized growth,"S. cerevisiae deletion strains, locus YHR129C, strain ARP1, active compounds read low",0.952
same,normalized growth,"S. cerevisiae deletion strains, locus YHR200W, strain rpn10, active compounds read low",0.922
same,normalized growth,"S. cerevisiae deletion strains, locus YIL066C, strain RNR3, active compounds read low",0.983
same,normalized growth,"S. cerevisiae deletion strains, locus YIL073C, strain SPO22, active compounds read low",0.829
same,normalized growth,"S. cerevisiae deletion strains, locus YIL125W, strain kgd1, active compounds read low",0.861 (active)
same,normalized growth,"S. cerevisiae deletion strains, locus YIR030C, strain dcg1, active compounds read low",0.918 (active)
same,normalized growth,"S. cerevisiae deletion strains, locus YJL095W, strain BCK1, active compounds read low",1.01
same,normalized growth,"S. cerevisiae deletion strains, locus YJL134W, strain LCB3, active compounds read low",0.944
same,normalized growth,"S. cerevisiae deletion strains, locus YJL168C, strain set2, active compounds read low",0.94
same,normalized growth,"S. cerevisiae deletion strains, locus YJL187C, strain SWE1 (second series), active compounds read low",0.996
same,normalized growth,"S. cerevisiae deletion strains, locus YJR043C, strain POL32, active compounds read low",0.987
same,normalized growth,[7],1
same,normalized growth,"S. cerevisiae deletion strains, locus YKL009W, strain mrt4, active compounds read low",0.707 (active)
same,normalized growth,"S. cerevisiae deletion strains, locus YKL068W, active compounds read low",0.873 (active)
same,normalized growth,"S. cerevisiae deletion strains, locus YKL085W, strain MDH1 (second series), active compounds read low",0.848 (active)
same,normalized growth,"S. cerevisiae deletion strains, locus YKL085W, strain MDH1, active compounds read low",0.848 (active)
same,normalized growth,"S. cerevisiae deletion strains, locus YKL190W, strain CNB1, active compounds read low",0.967
same,normalized growth,"S. cerevisiae deletion strains, locus YKR001C, strain vps1, active compounds read low",0.934
same,normalized growth,"S. cerevisiae deletion strains, locus YLR039C, strain RIC1, active compounds read low",0.973
same,normalized growth,"S. cerevisiae deletion strains, locus YLR058C, strain SHM2, active compounds read low",0.964
same,normalized growth,"S. cerevisiae deletion strains, locus YLR102C, strain apc9, active compounds read low",0.93
same,normalized growth,"S. cerevisiae deletion strains, locus YLR262C, strain YPT6, active compounds read low",0.933
same,normalized growth,"S. cerevisiae deletion strains, locus YLR268W, strain sec22, active compounds read low",0.957
same,normalized growth,"S. cerevisiae deletion strains, locus YLR330W, strain CHS5, active compounds read low",0.927
same,normalized growth,"S. cerevisiae deletion strains, locus YLR342W, strain FKS1 (second series), active compounds read low",0.952
same,normalized growth,"S. cerevisiae deletion strains, locus YLR371W, strain rom2, active compounds read low",0.951
same,normalized growth,"S. cerevisiae deletion strains, locus YLR418C, strain cdc73, active compounds read low",0.901
same,normalized growth,"S. cerevisiae deletion strains, locus YML016C, strain PPZ1, active compounds read low",0.958
same,normalized growth,"S. cerevisiae deletion strains, locus YML032C, strain rad52, active compounds read low",0.968
same,normalized growth,"S. cerevisiae deletion strains, locus YML124C, strain tub3, active compounds read low",0.935
same,normalized growth,"S. cerevisiae deletion strains, locus YMR078C, strain ctf18, active compounds read low",0.903 (active)
same,normalized growth,"S. cerevisiae deletion strains, locus YMR223W, strain ubp8, active compounds read low",0.945
same,normalized growth,"S. cerevisiae deletion strains, locus YMR263W, strain SAP30, active compounds read low",1.01
same,normalized growth,[8],0.945
same,normalized growth,"S. cerevisiae deletion strains, locus YNL067W, strain RPL9B, active compounds read low",0.998
same,normalized growth,"S. cerevisiae deletion strains, locus YNL128W, strain TEP1, active compounds read low",0.974
same,normalized growth,[9],1.03 and 0.971
same,normalized growth,[10],0.95
same,normalized growth,[11],0.949
same,normalized growth,[12],0.945
same,normalized growth,"S. cerevisiae deletion strains, locus YNL233W, strain BNI4, active compounds read low",1
same,normalized growth,"S. cerevisiae deletion strains, locus YNL250W, strain rad50, active compounds read low",0.851 (active)
same,normalized growth,"S. cerevisiae deletion strains, locus YNL271C, strain bni1, active compounds read low",0.874 (active)
same,normalized growth,"S. cerevisiae deletion strains, locus YNL298W, strain CLA4, active compounds read low",0.753 (active)
same,normalized growth,"S. cerevisiae deletion strains, locus YNL307C, strain MCK1, active compounds read low",0.939
same,normalized growth,"S. cerevisiae deletion strains, locus YNL322C, strain KRE1, active compounds read low",0.968
same,normalized growth,"S. cerevisiae deletion strains, locus YNR052C, strain pop2, active compounds read low",0.949
same,normalized growth,"S. cerevisiae deletion strains, locus YOL006C, strain TOP1, active compounds read low",1.07
same,normalized growth,"S. cerevisiae deletion strains, locus YOL012C, strain htz1",0.889
same,normalized growth,"S. cerevisiae deletion strains, locus YOL147C, strain pex11, active compounds read low",0.931 (active)
same,normalized growth,"S. cerevisiae deletion strains, locus YOR061W, strain CKA2, active compounds read low",0.972
same,normalized growth,"S. cerevisiae deletion strains, locus YOR069W, strain VPS5, active compounds read low",0.958
same,normalized growth,[13],0.978
same,normalized growth,"S. cerevisiae deletion strains, locus YOR136W, strain idh2, active compounds read low",0.993
same,normalized growth,"S. cerevisiae deletion strains, locus YOR144C, strain elg1, active compounds read low",0.939
same,normalized growth,"S. cerevisiae deletion strains, locus YOR184W, strain ser1, active compounds read low",0.948
same,normalized growth,"S. cerevisiae deletion strains, locus YOR316C, strain cot1, active compounds read low",0.945
same,normalized growth,"S. cerevisiae deletion strains, locus YPL055C, strain LGE1, active compounds read low",1.01 and 1.02
same,normalized growth,"S. cerevisiae deletion strains, locus YPR119W, strain clb2, active compounds read low",0.924 (active)
same,normalized growth,"S. cerevisiae deletion strains, locus YPR141C, strain kar3, active compounds read low",0.872 (active)
same,normalized growth,"S. cerevisiae deletion strains, locus YPR163C, strain tif3, active compounds read low",0.925
same,normalized growth,"S. cerevisiae deletion strains, locus YPR167C, strain met16, active compounds read low",0.943
same,normalized growth,"S. cerevisiae deletion strains, strain wtn01, active compounds read low",0.967
same,normalized growth,"S. cerevisiae strains, strain wild type, active compounds read low",0.963
